Active and inactive are the calls of the source.
Assay: basal 3T3-L1 adipocyte mitochondrial potential changes, profiling panel, cell-based, JC-1 fluorescence, 3T3-L1 adipocytes, 24 h, 100 nL compound (AID 1168); also: test concentration not given here
Settings: JC-1 mitochondrial fluorescence, higher = more signal, called active from +8 up or from −8 down

z-score, inactive:
COc1cc(Cc2cc3c(c(-c4ccccc4)n2)[Si](C(C)C)(C(C)C)OC3)cc(OC)c1OC 0.323, COCCOC(=O)N1C(=O)[C@@]2(c3cc(C#CCC(C(=O)OC)C(=O)OC)ccc31)[C@H](C(N)=O)[C@H]1C(=O)O[C@H](c3ccccc3)[C@H](c3ccccc3)N1[C@@H]2c1ccccc1OCCO 1.83, C[C@@]1([C@@H](NS(=O)(=O)c2cccc3cccnc23)c2ccc(-c3ccccc3)cc2)C[C@H]1C1CCCCC1 -0.399, C=C(C(=O)CC[C@@H](OC(=O)c1ccccc1-c1ccccc1C(=O)O)c1ccc(CO)o1)C(C)C -0.747, CCOC(=O)C1=CCC(c2cccn2C(=O)OC(C)(C)C)N(S(=O)(=O)c2ccc(C)cc2)C1 (stereo unspecified) 0.066, O=C1N(Cc2ccccc2)c2ccccc2C[C@@]12N=C(c1ccc(OCCCO)cc1)O[C@H]2c1ccccc1 -0.0792, Cc1ccc(S[C@]2(C(=O)NC3CC3)CC(=O)N(C3Cc4ccccc4C3)[C@@H]2c2ccc(CO)cc2I)cc1 -0.411, CCc1cccc(NC(=O)O[C@H]2[C@H](OC(=O)Nc3ccccc3-c3ccccc3)[C@H](OC(=O)Nc3ccccc3-c3ccccc3)[C@@H](OC)O[C@@H]2CO)c1 -0.398, CC(C)C[C@H]1NC(=O)CNC(=O)[C@@]23C(=O)N[C@@H](Cc4ccccc4)C2[C@H](C)[C@@]2(C)O[C@H]2C3/C=C/C/C=C\CNC1=O (stereo partly specified) 0.451, C=C(/C=C\CNS(=O)(=O)c1ccc(C)cc1)[C@H](O)[C@H]1CCCN1S(=O)(=O)c1ccccc1[N+](=O)[O-] -0.955, C[C@]1(C(=O)O)c2ccccc2C(=O)N(Cc2cc(C(F)(F)F)cc(C(F)(F)F)c2)[C@H]1c1ccc(CO)cc1 -0.107, COC(=O)C(CC#Cc1ccc2c(c1)[C@]1(C(=O)N2)[C@H](c2ccc(OCCO)cc2)N2[C@H](c3ccccc3)[C@H](c3ccccc3)OC(=O)[C@H]2[C@@H]1C(N)=O)C(=O)OC 0.81, CN1C(=O)C2C=CC(C(O)c3ccc(I)cc3)N(N(c3ccccc3)c3ccccc3)C2C1=O (stereo unspecified) -1.67, COc1ccc([Si](C)(C)[C@@H]2[C@@H](CC(=O)N(CCO)Cc3ccccc3)O[C@]3(C(=O)N(Cc4cccc(I)c4)c4ccccc43)[C@H]2C)cc1 1.5, COc1ccc([Si](C)(C)[C@H]2[C@H](CC(=O)N3CCC[C@H]3CO)O[C@@]3(C(=O)N(Cc4cccc(N5CCCCC5=O)c4)c4ccccc43)[C@@H]2C)cc1 0.0592, O=C1C2C=CC(C(O)C3CCCCC3)N(Nc3ccccc3F)C2C(=O)N1c1ccccc1 (stereo unspecified) -0.865, C=C(COC)/C(=C/C[C@@H](OC(C)=O)c1cccc(OCCO)c1)c1cnc2ccccc2c1 -0.0217, COC(=O)C1=CC(c2ccc(CO)cc2)=CC(C2CC2)N(Cc2cc3c(cc2Br)OCO3)C=C1C(=O)OC (stereo unspecified) 0.278, O=C/C=C/c1ccc(-c2ccccc2)cc1 0.965, COc1ccc(C(O)C2C=CC3C(=O)N(C)C(=O)C3N2Nc2ccccc2)cc1 (stereo unspecified) -0.0635, COCCOC(=O)N1C(=O)[C@@]2(c3cc(C#CCNC(N)=O)ccc31)[C@H](c1ccccc1OCCO)N1[C@H](c3ccccc3)[C@H](c3ccccc3)OC(=O)[C@H]1[C@@H]2C(=O)N1CCCCCCC1 -1.3, CC1C2C(CCCO)=CC(C3C(=O)N(C(N)=O)C(=O)C23)N1Cc1cccc(OC(F)(F)F)c1 (stereo unspecified) -0.795, CCCC=C(CCC)[C@@H](NC(=O)c1ccc(C(=O)OC)cc1)c1ccc(C(=O)OC)cc1 -1.28, COc1ccc(C#Cc2ccc3c(c2)[C@]2(C(=O)N3)[C@H](c3ccccc3OCCO)N3[C@H](c4ccccc4)[C@H](c4ccccc4)OC(=O)[C@H]3[C@@H]2C(=O)NC[C@H](O)c2ccccc2)cc1 3.95, C=C(C(=O)CC[C@@H](OC(=O)c1ccccc1-c1ccccc1C(=O)O)c1cccc(OCCO)c1)C(C)C 1.01, C[C@]1(C(=O)NC2CC2)c2ccccc2C(=O)N(Cc2cc(F)cc(C(F)(F)F)c2)[C@H]1c1ccc(CO)cc1 0.0232

From PubChem BioAssay
